# Measured values taken from the supplement of paper PMC11417369.
# ± gives the standard deviation of the averaged measurements. Over roughly 25,000 sequences, “ln(normalized median fluorescence intensity)” has its median near 10; the highest 2% begin near 12. The entries come from a sample that favours the highest values as a whole.
# System: PfAP2-G AP2 domain (GST-tagged)
# Experiment: gcPBM binding intensity (ln(normalized median fluorescence intensity)); higher = stronger DNA binding
# How it was run: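 Binding of GST-tagged P. falciparum DNA-binding domains, expressed in E. coli and used at about 25 μg on average, was carried out for 1 h in 1× PBS containing 1% milk, 0.2 mg/ml BSA, 0.5% salmon testes DNA and 0.03% Triton X-100. The target was an Agilent 4 × 180k array of primer-extended double-stranded 36-bp intergenic genomic probes plus negative controls, read with Alexa488 anti-GST antibody at 488 nm. Binding intensity is the highest Masliner-normalised natural-log median intensity across replicate spots of either probe orientation.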
row,Sequence,gcPBM binding intensity (ln)
1,ATAAAATATAAAAAAAGTACAAAAAAAAAAAAAAAA [XGTACX_site6657],11.2 ± 1.1
2,TTATTTATTTATATAGTGCAATAAACACATAAATAG,10.1 ± 0.26
3,ATATAATAGAAGTGTACACACATATTTATGGGTGTA [CACACA_site5686],11.5 ± 0.91
4,AAACAAAAGGAAAACATATATATATTAAATGTATAT [CACACA_negctrl_site1663],9.64 ± 0.33
5,TAAAAGTATATATATACACACATAAATATATATGTA [CACACA_site663],9.86 ± 0.14
6,ATGTATATATATATATGTACTAATTAGTAGTTTACG [XGTACX_site6272],11.1 ± 0.71
7,ATTTATATATATGTATGTACGTATGTGTGTATATGT [XGTACX_site7587],11.4 ± 0.88
8,AATTTATTAGATAGATGTACATTTTAATAAAAGTAG [XGTACX_site6819],11.1 ± 0.67
9,ATAAAAATAAACATACGTACTTACACGAATATACAT [XGTACX_site5989],11.1 ± 0.65
10,AAAATAATATATGTATGTACACAATTATTTATAAGT [XGTACX_site7267],11.5 ± 0.89
11,TATGTGAATATAATCACACACAATACGGAAAGAGAC [CACACA_site7311],10.7 ± 0.39
12,GATATATGTATAATAACGCACACTACAAAAATAAAA [CACACA_site2100],10.3 ± 0.33
13,TATATTTACATTGTAACACACATGAAATATATATAT [CACACA_site61],9.93 ± 0.2
14,AGAAAATATACAAAACGTACTTATATATTATATCTA [XGTACX_site3104],10.9 ± 0.69
15,TATAAATATATTTATACACACATTAGTGTATACATG [CACACA_site7397],10.2 ± 0.11
16,TAAAATATATTTTTCTGTACACAAAAATATATTAAA [XGTACX_site2813],11.5 ± 0.96
17,TAAAAAAAAAAATGAACATGCAACAATTGTGATGAA [TGCATGCA_site332],9.74 ± 0.32
18,TATATATATCTGTACACACACACATATAAATAAATA [CACACA_site4405],11.4 ± 1
19,ATATGTATATTTTTTTGTACGTATTTATGTGTGTGT [XGTACX_site2093],11.4 ± 0.84
20,TGGAATAAAAAAAGGAGTACAATTAATTATTCTTAA [XGTACX_site8299],11.8 ± 1.3
21,AATTAACCGTGACACACACACATATAAATATAAATA [CACACA_site7790],10.3 ± 0.47
22,TATACATTTTTATAAAGTACACAAAAATAAATATAA [XGTACX_site1647],11.5 ± 0.95
23,ATAAATATAACATATTGTACCCTTAAAAAGGAACAA [XGTACX_site352],11.7 ± 0.96
24,ATTTTCTTATATATATTTTGTATATATTTTGTACAT [CACACA_negctrl_site1496],10.5 ± 0.39
25,CTTTTGCCCAAAAAGGTACACACCACAAAGTACATA [CACACA_site8169],11.9 ± 1.2

row,Sequence,gcPBM binding intensity (ln)
1,TGTAATAATTATTGCACGCACACAAAAACCTATAGA [CACACA_site2932],10.7 ± 0.4
2,AAAAAAAAAAAAAAAGTACACACTTTTGCGTACATG [CACACA_site3097],12.3 ± 1.4
3,TAAATAATATAATTATGTACGTATTTCTTTATTTTA [XGTACX_site8410],11.4 ± 0.83
4,TATTTTTCCATTGGGGGTACATGTGTTATATTTATT [XGTACX_site5914],11.7 ± 0.88
5,TAATATATTAATTTTTGTACTTAATTATATGTTTTT [XGTACX_site5654],10.9 ± 0.63
6,GAATTAAAATAATACGTACACACATGTATAATACAT [CACACA_site1004],11.7 ± 1.2
7,TTCTTATTTTATATTTCACACATTTTTACTATACTT [CACACA_site5817],10.08 ± 0.071
8,ATATACATATAGGATGCACACATAATTCAAATACAA [CACACA_site8120],10.1 ± 0.22
9,AAAGAAAAAAAAAAAAGTACATAAATATAAAAAGAA [XGTACX_site6753],11.5 ± 0.89
10,TTTTTTTTTTTTACGTGTACATAAATGTTAAGTAAT [XGTACX_site3901],11.4 ± 0.91
11,ATGGTAGTGATTAAAAGTACACGTAATTGTAAAAAT [XGTACX_site387],11.7 ± 0.79
12,TCCTCTTCAATATATATATATTATAAATAAATAAAT [CACACA_negctrl_site1756],9.91 ± 0.38
13,AGGAAAAAAAAAATGACACACATATTTGAATTAAAA [CACACA_site1352],9.965 ± 0.007
14,AATAAAAGTTCACCTGTACACACATATATATATGTA [CACACA_site8500],11.3 ± 0.76
15,TCATTCATATGTTACACACACACACGCACATAAAAA [CACACA_site7514],10.5 ± 0.35
16,GTGTTTTTATTATTTTGTACACATATATTTAATATT [XGTACX_site2109],11.5 ± 0.87
17,TTTTTTTTTTTTAGAGTACACACTTTTTTACATTTA [CACACA_site3836],11.4 ± 0.83
18,ACATATAAATTGTGTACACATATATATATATTTTTT [CACACA_site5946],11.8 ± 1
19,TTTTTTTTATTAAAAAGTACTAAACAAATTATATAT [XGTACX_site121],11.1 ± 0.73
20,GTATGTATGTATGTATGTACGTATGTATGTATATAT [XGTACX_site3369],11.6 ± 0.98
21,TAATGGTGTTCATGTGGTACACTTTATAAATTGGCA [XGTACX_site729],11.7 ± 1.1
22,TTTTATGGAAAGTGTTGTACATATTTTTGTATATGT [XGTACX_site7356],11.4 ± 0.76
23,TAATAAAAAATATATACACACAAATAAATAAATAAA [CACACA_site4037],9.77 ± 0.071
24,TAGTTCCTCAAAAATTTCCTTTGTCATTTTATTCAC [GTGCAC_negctrl_site20],10.17 ± 0.085
25,ATATATATGGTCATTTGTACATATCGTGAGAGCTGC [XGTACX_site4117],11 ± 0.49

row,Sequence,gcPBM binding intensity (ln)
1,AAAATAACGAGTCAAACACACATATATATATATATA [CACACA_site2039],10.1 ± 0.25
2,ATATGTTCCGAAGGTTGTACACACATAGAAATATAC [XGTACX_site8227],11.6 ± 1
3,ATTTTTGTACACTTCTTTTTTTTTTTTCTTTTATGT [CACACA_negctrl_site1323],11.4 ± 0.68
4,TGTATAGTCTAAAGTTGTACAAAAAAAAAAAAAAAA [XGTACX_site5764],11.3 ± 1
5,ATATTTATATTTTCATGTACGTATTTTTATATATAT [XGTACX_site8478],11.6 ± 0.96
6,TAAACAGATATATTTTGTACATATTGTATATTTTGT [XGTACX_site713],10.6 ± 0.28
7,ACAAAATTTACAAAATGTACAAAATTTACAAAATAT [XGTACX_site3542],10.8 ± 0.49
8,AATAAATATAAAAATGCACACACACTAATAAAAAAA [CACACA_site8201],10.2 ± 0.13
9,TAATATTTATAAAATAGTACACAGAAAAAGCATTTT [XGTACX_site8948],11.4 ± 0.88
10,TTTAATAATTATTAAAGTACAAAATAAATATTGAAT [XGTACX_site7538],11 ± 0.62
11,ATAAATAATTGTAGTTGTACATGATATTTTTATTAC [XGTACX_site550],11.1 ± 0.63
12,TAATGGTATAAAAAATGTACATGTTTTTTTACAATT [XGTACX_site4285],11.2 ± 0.54
13,TGATTATCCTATATATATTTCATAATGGAAAAAAAT [TGCATGCA_negctrl_site444],9.89 ± 0.35
14,ATATATTTTGATTGCACACAGAATTTAAATCATGAT [CACACA_site2343],10.1 ± 0.2
15,TAAAAAAAATACAAAAGTACACAAAATTATACGTTA [XGTACX_site4656],11.5 ± 0.96
16,CTCAATATATTTGATTTACACACTTACAATGTATAT [CACACA_site8982],10.04 ± 0.078
17,TATTTATACTAATATGCATGTAATCGAAATACAGCT [TGCATGCA_site457],9.685 ± 0.078
18,TATAAACGTATAATATGTACACACACATATATACAA [XGTACX_site1686],11.3 ± 0.94
19,TCATATATATATATATGTACATATTTATGTATGTAT [XGTACX_site6291],11.1 ± 0.66
20,AGAAAATTAAAAAGAACACACAAATATATATATAAT [CACACA_site5896],10.045 ± 0.007
21,TATAATTTATAAGTAGTGCATTTCTTTTCATTTTTA,10.03 ± 0.057
22,GATAAAGTAAAAATATGTACATATATATTTTAAGTT [XGTACX_site6439],11.4 ± 0.78
23,ATATGTATATATAAAAGTACGCGTAAAAAAAAAAAA [XGTACX_site5377],11.7 ± 1.3
24,ATGTAAATACATATATGTACACAAATATATATATAT [XGTACX_site3537],11.6 ± 1.1
25,AAAAAAAAAAAAAAAAGTACAAGCATTGCGTTTTAA [XGTACX_site6075],11.5 ± 0.83

row,Sequence,gcPBM binding intensity (ln)
1,TATAAATATTATAATTGTACATATTATAAAAATTTT [XGTACX_site2719],11 ± 0.75
2,AAATAAAAGTTCACCTGTACACACATATATATATGT [XGTACX_site3513],11.5 ± 0.66
3,AAATTATTTCCGTGTACACATAAATATATATTTTAT [CACACA_site5121],11.8 ± 0.83
4,GATTATTTTATAAGTACACACATTTATATATAATAA [CACACA_site2573],11.5 ± 1.1
5,AATAAATTTAGACACACACACACATATAAATAAATA [CACACA_site6531],10.1 ± 0.13
6,TTTTCATTTGAAAGTCGTACAAGTTCGAAAAAAGGA [XGTACX_site6840],11.6 ± 1.2
7,GTGAAATTATTTCCGTGTACACATAAATATATATTT [XGTACX_site3989],11.8 ± 0.99
8,TACTATGCCCCATATAAACACACAAATAAAAAGAAT [CACACA_site8857],10.2 ± 0.21
9,AAATATAAAAGTATATGTACATATATATATATATAT [XGTACX_site7446],11.2 ± 0.64
10,TTATACGAAGTACGTACACACACTTATATGTTACTA [CACACA_site4019],11.6 ± 0.94
11,ATGGATAATAATAAGTGTACACATATATTTAGAAGA [XGTACX_site244],11.8 ± 0.86
12,AAAAGTATAATAAATTGTACTAACAAATATTTATGT [XGTACX_site7721],10.9 ± 0.56
13,AAAAAAAAAAAAAGATGTACATATATTTTTATTATA [XGTACX_site654],11.4 ± 0.96
14,CATCTAAATTGTAGTTGTACACCTTAATCTTATTAC [XGTACX_site7547],11.7 ± 0.83
15,TAATAAATCAAATGCACACACACAAAAAAAAAAAAA [CACACA_site161],10 ± 0.49
16,TAATTTATGACACGCGCACACATATATATATAGTAA [CACACA_site4249],10.6 ± 0.42
17,TCTTTTTACACCTCTTACATAAAACAAAATAAGGGG [XGTACX_negctrl_site12],10.7 ± 0.38
18,TATAAAAAAAAATGTGGTACATATTTCCATTTTCCA [XGTACX_site4571],11.3 ± 0.76
19,ATAACAAATATGATAGCATGCTACATATTACAACTT [TGCATGCA_site524],9.71 ± 0.16
20,TTTAAAAATTAATTCTGTACACATTTTTATTATATT [XGTACX_site4212],11.5 ± 0.81
21,ATATATATAATTTAAAGTACATATTTAAGAATGAAA [XGTACX_site2238],11.1 ± 0.67
22,TATGATTTTTATATATGTACGTATGGTGTTTTACAA [XGTACX_site6100],11.3 ± 0.53
23,ACTTTTTTAATGTTACGTACACATAAATAATAATTA [XGTACX_site8092],11.6 ± 0.9
24,ATCTTAGTTGAAATATAGAATTTATAATAAAAGTTA [GTGCAC_negctrl_site122],9.595 ± 0.064
25,AAATATATATATTTACGTACATATATACAAATAGAG [XGTACX_site6067],11.4 ± 0.81
